Measured values: PubChem BioAssay AID1159580 (chemical genetic matrix, 2015)
Hit rate of the full screen: of about 5,500 compounds, about 2,000 (36%) were called active. Roughly 18% stayed inconclusive and do not appear here. Rule as the data show it: active = normalized growth mostly below about 0.91 (no sharp cut-off); inconclusive = no clear call, values can overlap the other calls; inactive = mostly above about 0.92. The list shows a part of the results.

Assay: chemical genetic growth profiling, strain panel (AID 1159580);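 also: tested at 20 µM; growth read once vehicle control cultures reached saturation at 30 °C; 1 = growth at the plate median or of vehicle wells; lower values mean less growth of the strain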
Conditions: S. cerevisiae deletion strains, growth OD

Measured: normalized growth

COC(=O)[C@@H](N)CCCN=C(N)N[N+](=O)[O-]
inactive: locus YAL013W, strain DEP1, active compounds read low 0.999 | locus YAL040C, strain CLN3, active compounds read low 1 | locus YCL061C, strain MRC1 (second series), active compounds read low 1 | locus YDR150W, strain NUM1, active compounds read low 1.01 | locus YDR363W, strain ESC2, active compounds read low 1.01 | locus YER002W, strain NOP16, active compounds read low 0.991 | locus YGR078C, strain PAC10, active compounds read low 1.01 | locus YMR307W, strain GAS1, active compounds read low 0.986 | locus YNL175C, strain NOP13, active compounds read low 1 | locus YNL197C, strain WHI3, active compounds read low 0.994 | locus YNL224C, strain SQS1, active compounds read low 1 | locus YNL322C, strain KRE1, active compounds read low 1.02 | locus YOR083W, strain WHI5 (second series), active compounds read low 1
